The campaign covered roughly 310,000 compounds. About 18,000 (5.8%) were called active. Roughly 22% stayed inconclusive and do not appear here. The full list was thinned out, with actives kept by preference. Unmarked numbers belong to inactive results. Calls follow the shape of the dose curve; as a rule, active = well fitted inhibition curve with a large enough effect; inconclusive = small, poorly fitted or top-dose-only effect, or another doubt; inactive = no such curve, though single readings can be large or run the other way.
Experiment: Primary qHTS for delayed death inhibitors of the malarial parasite plastid, 48 hour incubation
Details: P. falciparum luciferase growth in erythrocytes; series mostly up to 28.7 µM; activity change, negative = inhibition: at the top concentration
In short: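 First compound was added to culture medium, then infected red cells at 0.1% parasitemia and 2% hematocrit (final). After incubation at 37 C under 5% CO2, luciferase detection reagent was dispensed and light output recorded.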
% is scaled to controls: 0 for no effect and ±100 for the full control effect; potency is read from the fitted curve at half-maximal effect.

| SMILES | activity change, negative = inhibition [%] | Potency |
| --- | --- | --- |
| COc1ccc(CCNC(=O)CN(C)S(=O)(=O)c2ccc3nc(C)sc3c2)cc1OC | -21.8 |  |
| CCc1cc(=O)oc2c(C)c(OCC(=O)N3CC[C@@]4(O)CCCC[C@H]4C3)ccc12 | -23.9 |  |
| C=CCOC(=O)C1=C(C)NC(SCC(=O)OCC)=C(C#N)C1c1ccc(C)cc1 (centres undefined) | 3.68 |  |
| O=C(c1cc(COc2ccc(F)c(F)c2)on1)N1CCOCC1 | 52.7 |  |
| COc1ccc(CN2CC(C(=O)NC3CCCCC3)CC2=O)cc1 (centres undefined) | 6.73 |  |
| CCOC(=O)Cc1ncccc1C(=O)Nc1ccc(OC)cc1 |  | 13.1 µM (active) |
| COCCNc1cc(NCCOC)c([N+](=O)[O-])cc1[N+](=O)[O-] | 0.111 |  |
| CCOC(=O)CC1COCCN1C(=O)c1cc(COc2ccc(F)c(F)c2)on1 (centres undefined) | -0.834 |  |
| O=C(CSc1ccc(-c2ccccn2)nn1)Nc1ccccc1 | -22.1 |  |
| O=C(Cc1ccc2c(c1)CCCC2)Nc1ccccc1Cl |  | 11.7 µM (active) |
| COc1cc2ccccc2cc1C(=O)Nc1ccccc1C | 194 |  |
| Cc1cccc(C(=O)N2CCCC(Nc3ccc(C(C)C)cc3)C2)n1 (centres undefined) | 18.1 |  |
| CCCNC(=O)c1ccc(N2CCC3(CC2)CC(c2ccc(Cl)cc2)=NO3)c([N+](=O)[O-])c1 | -27.8 |  |
| O=C(CC1Nc2ccccc2NC1=O)Nc1ccccc1 (centres undefined) |  | 11.7 µM (active) |
| COc1cc2c(cc1O)[C@H](Cc1ccc(Oc3cc(C[C@@H]4NCCc5cc(OC)c(O)cc54)ccc3O)cc1)NCC2 |  | 0.738 µM (active) |
| CC1CN(C2CCCCC2)c2nc3c(c(=O)n(C)c(=O)n3C)n2C1 (centres undefined) | -9.99 |  |
| O=C(Nc1ccccc1N1CCOCC1)c1ccncc1 | -23.9 |  |
| C/C(=N/NC(=O)c1ccn(C)n1)c1ccncc1 | 145 |  |
| COc1ccc(CNS(=O)(=O)c2ccc(-c3cnc(C4CC4)o3)cc2)cc1 | 5.18 |  |
| CC(C)NC(=O)C(c1ccc(F)cc1)N(C(=O)CCC(=O)Nc1ccccn1)c1ccccc1F (centres undefined) | 20.9 |  |
| Cc1ccc(/C=N/NC(=O)C2=NNC(c3ccccc3)(c3ccccc3)C2)c(O)c1 |  | 4.15 µM (active) |
| CCOC(=O)C1C(c2ccc(O)cc2)NC(=O)NC1(O)C(F)(F)F (centres undefined) | -15.2 |  |
| NC(=O)C1CCCN(CC(=O)N2CCN(c3ccccc3)CC2)C1 (centres undefined) | 21.6 |  |
| CCOC(=O)c1ccc(NC(=S)N2CCN(c3ccccn3)CC2)cc1 | 15 |  |
| Cc1nn(C)c(C)c1NS(=O)(=O)c1ccc(OC(F)(F)F)cc1 | 9.37 |  |
| C=CCn1c(CNS(=O)(=O)c2ccc(Br)cc2)nnc1SC | 68.4 |  |
| CCOC(=O)N1CCN(C(=O)COC(=O)c2cccc(S(C)(=O)=O)c2)CC1 | 22.3 |  |
| C[C@@H]1CC[C@@]2(OC1)O[C@H]1C[C@H]3[C@@H]4CC=C5C[C@@H](O)[C@H](O)C[C@]5(C)C4CC[C@]3(C)[C@H]1[C@@H]2C (some centres undefined) | 29.2 |  |
| Cc1[nH]nc(-c2ccc(OCc3cnn(-c4ccccc4)c3)cc2O)c1Oc1ccc(Cl)cc1 |  | 5.22 µM (active) |

From PubChem BioAssay AID504832 (National Center for Advancing Translational Sciences (NCATS), 2011)
